Measured values: PubChem BioAssay
Calls of active or inactive are those of the source.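 How the source made its calls: active means viability at or under a set limit in both replicates, limit being median viability minus 3 SD (cut at about 48% in these data, passing the limit was not always enough); inconclusive means at or under the limit in just one replicate; inactive means at or above the limit in both replicates.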

Test: H69AR cell proliferation blockers – human, duplicate replicates, primary screen (AID 580);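 further: 100% = mean luminescence of untreated wells and 0% = no signal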
Details: H69AR lung tumor cells viability, ATP luminescence, 72 h; at 10 µM; stronger effect = lower value

Row | Structure (SMILES) | viability
1 | CC(C)(C)C(O)C(Oc1ccc(Cl)cc1)n1cncn1 (stereo not given) | 87.2% (inactive)
2 | COc1cc(/C=N/n2cnnc2)ccc1OC(=O)N(C)C | 102% (inactive)
3 | Nc1ccnn1C1CCNCC1 | 107% (inactive)
4 | COC(=O)c1c(C)n(Cc2ccc3c(c2)OCO3)c2ccc(O)cc12 | 105% (inactive)
5 | O=C(c1ccc(CS(=O)(=O)c2ccccc2)o1)N1CCC2(CC1)OCCO2 | 85% (inactive)
6 | COc1cc(C2NCc3ccccc3-n3cccc32)ccc1O (stereo not given) | 101% (inactive)
7 | COc1ccc(CN2CCN(C(=O)Cc3ccccc3)CC2)c(OC)c1 | 97.3% (inactive)
8 | CC(C)OC(=O)c1c(N)n(CC2CCCO2)c2nc3ccccc3nc12 (stereo not given) | 94.7% (inactive)
9 | O=C(c1sc2ccccc2c1Cl)N1CCC2(CC1)OCCO2 | 109% (inactive)
10 | CSc1ccc(C(=O)C(C)(C)N2CCOCC2)cc1 | 105% (inactive)
11 | CCCCCCC(N)CC(=O)O (stereo not given) | 94.8% (inactive)
12 | CC(C)(C)OC(=O)c1c(N)n(Cc2ccco2)c2nc3ccccc3nc12 | 65.4% (inactive)
13 | c1cncc(CNC2=NCCCCC2)c1 | 97.4% (inactive)
14 | COc1ccccc1-n1c(O)c(C=NCc2ccc3c(c2)OCO3)c(=O)[nH]c1=O | 91.8% (inactive)
15 | O=C(CCCOc1ccc(Cl)cc1Cl)N1CCC2(CC1)OCCO2 | 92.5% (inactive)
16 | Cc1oc2ccc(OC(=O)N(C)C)cc2c1C(=O)OC(C)C | 107% (inactive)
17 | Oc1ccc(C2NCc3ccccc3-n3cccc32)cc1Cl (stereo not given) | 83.8% (inactive)
18 | O=c1[nH]c(=O)n(-c2ccc(F)cc2)c(O)c1C=Nc1ccccc1N1CCCC1 | 61.3% (inactive)
19 | CCOC(=O)C1CCCCC12C(C#N)=C(N)Oc1n[nH]c(C)c12 (stereo not given) | 93.3% (inactive)
20 | COCCOC(=O)C1=C(N)Oc2c(c(=O)oc3ccccc23)C1c1ccncc1 (stereo not given) | 92% (inactive)

Row | Structure (SMILES) | viability
21 | CCN1CCN(c2ncnc3ccc(Br)cc23)CC1 | 91.2% (inactive)
22 | CCOP(=S)(OCC)c1ccc(N(C)C)cc1 | 78.3% (inactive)
23 | NC(=O)CSP(=O)(c1ccccc1)c1ccccc1 | 102% (inactive)
24 | Nc1ccc(C2(c3ccc(N)cc3)CN3CCC2CC3)cc1 | 106% (inactive)
25 | CN(C)c1cc(N)c2c(n1)CCC2 (tested in a mixture with another compound) | 86.1% (inactive)
26 | CCOc1ccc(-n2c(O)c(C=NCCN3CCNCC3)c(=O)[nH]c2=O)cc1 | 89% (inactive)
27 | CC(=NCCCO)c1c(O)n(Cc2ccccc2)c(=O)[nH]c1=O | 94.4% (inactive)
28 | Cc1cc(N2C(=O)C3CCCN3C2c2cccc(Cl)c2)no1 (stereo not given) | 109% (inactive)
29 | COc1ccc(S(=O)(=O)NC(CC(=O)N2CCC3(CC2)OCCO3)c2ccco2)cc1 (stereo not given) | 93.9% (inactive)
30 | COc1ccccc1N1CCN(Cc2c(F)cccc2F)CC1 | 94.2% (inactive)
31 | CSc1ccc(CNC2CN3CCC2CC3)cc1 (stereo not given) | 89.1% (inactive)
32 | Cc1ccc(C)c(NC2=NCCCS2)c1 | 104% (inactive)
33 | CC1=C(C(=O)OC(C)C)[C@]2(C(=O)N(CC(N)=O)c3ccccc32)C(C#N)=C(N)O1 | 113% (inactive)
34 | CCCCn1c(O)c(C(C)=NCCc2ccccc2)c(=O)[nH]c1=O | 100% (inactive)
35 | O=C1C2CCCN2C(c2ccc(Cl)c(Cl)c2)N1c1ccccn1 (stereo not given) | 97.4% (inactive)
36 | COC(=O)CC1(Cc2ccccc2)C(=O)NC(=O)NC1=O | 102% (inactive)
37 | Cc1ccc(S(=O)(=O)Cc2ccc(C(=O)N3CCC4(CC3)OCCO4)o2)cc1 | 90.6% (inactive)
38 | O=C1CC(N2CCC(n3c(=O)[nH]c4ccccc43)CC2)C(=O)N1c1ccc(F)cc1 (stereo not given) | 103% (inactive)
39 | CCOc1cc2[nH]c(=S)n(CCCC(=O)N3CCC4(CC3)OCCO4)c(=O)c2cc1OCC | 89.2% (inactive)
40 | CC(=NCc1ccc2c(c1)OCO2)c1c(O)n(C)c(=O)n(C)c1=O | 98% (inactive)
